Test systems include HT29 colon; SNB-75 CNS; SNB-19 CNS; U251 CNS; SK-MEL-5 melanoma; UACC-62 melanoma; LOX IMVI melanoma; SK-MEL-28 melanoma; SK-MEL-2 melanoma; EKVX NSCLC; SN12C renal; UO-31 renal; TK-10 renal; ACHN renal; CAKI-1 renal; CCRF-CEM leukemia; MOLT-4 leukemia; A498 renal; SR leukemia.
Common to all, as to experiment: NCI-60 one-dose screen, 48 h (100 = growth as untreated, 0 = no growth, -100 = all killed)
Conditions in all cases: 10 µM unless noted

This is part of a sample that, as a whole, favours compounds with a hit. Of some 83,000 tested, about 20% had one in any assay.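 In brief: 96-well plates, 48 h treatment, single concentration, percent growth endpoint.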 A number with no mark means an inactive call. Active and inactive are the calls of the source. The calls were made as follows: active = growth percent below 10; inactive = the rest.

`O=C(NN(C(=O)c1ccccc1)c1cccs1)c1ccccc1`: the growth was 98.5% with HT29 colon; 90.7% with SNB-75 CNS; 100% in the test on SNB-19 CNS; 111% in the test with U251 CNS; 101% with SK-MEL-5 melanoma; 88.1% in the test with UACC-62 melanoma. Also, the growth was 93.7% with LOX IMVI melanoma; 115% with SK-MEL-28 melanoma; 107% with SK-MEL-2 melanoma; 112% in the test on EKVX NSCLC; 97.1% in the test on SN12C renal; 66.1% with UO-31 renal. Also, the growth with TK-10 renal was 91.7%; with ACHN renal, 104%; with CAKI-1 renal, 110%; in the test on CCRF-CEM leukemia, 93.8%; in the test with MOLT-4 leukemia it was 107%.
In the case of `O=C(Nc1ccc(Cl)cc1)c1cc2c(cc1O)[nH]c1ccccc12`, the growth was 1.2% (active) in the test on HT29 colon; 38.3% in the test on SNB-75 CNS; 36.9% in the test with SNB-19 CNS; 22.1% with U251 CNS; 0.256% (active) in the test on SK-MEL-5 melanoma; 10.2% in the test with UACC-62 melanoma. The growth with LOX IMVI melanoma is 30.4%; in the test with SK-MEL-28 melanoma, 38.6%; in the test on SK-MEL-2 melanoma, 22.3%; with EKVX NSCLC, 10.8%; in the test on SN12C renal, 20.1%; with UO-31 renal it was 39.9%. Also, the growth is 4.83% (active) with TK-10 renal; 22.2% in the test with ACHN renal; 10.2% in the test with CAKI-1 renal; 29.8% in the test with A498 renal; 18.1% in the test on CCRF-CEM leukemia; -9.5% (active) in the test with MOLT-4 leukemia. Further, the growth in the test with SR leukemia was 1.22% (active).
Turning to `NC(=Nc1ccccc1)SCCCCSC(N)=Nc1ccccc1`, the growth with HT29 colon was 94.8%; with SNB-75 CNS, 68%; with SNB-19 CNS it was 99.3%; with U251 CNS it was 72.4%; in the test on SK-MEL-5 melanoma, 93.7%; in the test on UACC-62 melanoma, 66.5%. The growth in the test with SK-MEL-28 melanoma was 96.7%; in the test with SK-MEL-2 melanoma, 98.5%; in the test on EKVX NSCLC, 80.4%; with SN12C renal it was 87%; in the test on UO-31 renal it was 31%; in the test on TK-10 renal, 97.3%. For the same compound, the growth in the test on ACHN renal was 75.4%; in the test with CAKI-1 renal it was 74.2%; in the test with A498 renal, 82.3%; in the test on MOLT-4 leukemia it was 70.3%.
Take `COc1cccc(C2C(C#N)=C(N)Oc3cc(OC)ccc32)c1` (configuration not stated): the growth in the test with HT29 colon is -21.2% (active); with SNB-75 CNS, 46.1%; in the test on SNB-19 CNS, 44.1%; in the test with U251 CNS, 3.36% (active); in the test with SK-MEL-5 melanoma, -4.55% (active); in the test with UACC-62 melanoma, 30.9%. For the same compound, the growth with LOX IMVI melanoma was 13.2%; in the test on SK-MEL-28 melanoma, 56.2%; in the test on SK-MEL-2 melanoma it was 19.8%; with SN12C renal, 24.9%; in the test with UO-31 renal, 41.6%; in the test with TK-10 renal, 50.6%. Besides, the growth is 29.7% in the test with ACHN renal; 20.6% in the test on CAKI-1 renal; -1.19% (active) in the test on CCRF-CEM leukemia; 1.42% (active) with MOLT-4 leukemia; -30.3% (active) in the test on SR leukemia.
As for `Cc1nn(-c2ccccc2)c2c1oc(=O)c1cc(Cl)ccc12`, the growth in the test with HT29 colon is 101%; in the test with SNB-75 CNS, 83.7%; in the test with SNB-19 CNS, 99.2%; in the test on U251 CNS, 105%; in the test with SK-MEL-5 melanoma, 110%; in the test with UACC-62 melanoma, 92.3%. Also, the growth in the test with LOX IMVI melanoma was 105%; in the test with SK-MEL-28 melanoma, 140%; with EKVX NSCLC, 93.2%; with SN12C renal, 101%; in the test with UO-31 renal, 102%; with TK-10 renal it was 111%. For the same compound, the growth is 101% in the test on ACHN renal; 84.9% in the test on CAKI-1 renal; 90.9% with A498 renal; 98.1% with CCRF-CEM leukemia; 134% in the test with MOLT-4 leukemia.
As for `O=C1OC(c2ccc(-c3ccccc3)cc2)=C/C1=C/c1cccs1`, the growth with HT29 colon was 125%; in the test with SNB-75 CNS, 95.7%; in the test with SNB-19 CNS, 131%; in the test with U251 CNS it was 100%; in the test on SK-MEL-5 melanoma it was 78.2%; in the test with UACC-62 melanoma it was 74.6%. For the same compound, the growth in the test with LOX IMVI melanoma is 99.4%; with SK-MEL-28 melanoma it was 102%; with EKVX NSCLC, 78.8%; in the test on SN12C renal, 80.9%; in the test on UO-31 renal, 82.9%; with TK-10 renal it was 86.8%. Besides, the growth in the test with ACHN renal was 85.7%; in the test on CAKI-1 renal it was 81.7%; in the test on A498 renal, 97.1%; with CCRF-CEM leukemia, -27.1% (active); in the test with MOLT-4 leukemia it was 87.3%; in the test on SR leukemia, 91.5%.
On to `NNC(=O)C1CC2c3ccccc3C1c1ccccc12` (configuration not stated), for which the growth is 104% in the test on HT29 colon; 90.8% in the test on SNB-75 CNS; 107% in the test with SNB-19 CNS; 110% with U251 CNS; 110% in the test on SK-MEL-5 melanoma; 97.1% with UACC-62 melanoma. Further, the growth in the test on SK-MEL-28 melanoma is 108%; in the test on SK-MEL-2 melanoma, 109%; in the test on EKVX NSCLC, 115%; with SN12C renal, 97.8%; in the test on UO-31 renal, 93.8%; in the test on TK-10 renal it was 97.5%. In addition, the growth in the test on ACHN renal was 117%; in the test on CAKI-1 renal, 103%; in the test with A498 renal, 129%; with CCRF-CEM leukemia it was 82.8%; in the test on MOLT-4 leukemia, 105%; in the test with SR leukemia it was 89%.
`Cc1ccc(C=C2C(Cl)=C(Cl)C(Cl)=C2Cl)cc1`: the growth with HT29 colon was 8.19% (active); in the test with SNB-75 CNS it was -11.6% (active); with SNB-19 CNS, -78.3% (active); in the test on U251 CNS it was -86.3% (active); in the test with SK-MEL-5 melanoma, -94.4% (active); in the test with UACC-62 melanoma, -73.6% (active). Besides, the growth in the test on LOX IMVI melanoma is -88.7% (active); in the test on SK-MEL-28 melanoma, -87.8% (active); in the test on EKVX NSCLC, -10.6% (active); in the test on SN12C renal, -43.4% (active); with UO-31 renal it was -88% (active); in the test on TK-10 renal, -44.6% (active). Further, the growth in the test with ACHN renal is -54.8% (active); in the test with CAKI-1 renal, -35.1% (active); with A498 renal, -88.8% (active); in the test on CCRF-CEM leukemia, -45.2% (active); in the test on MOLT-4 leukemia it was 18.3%; in the test with SR leukemia, 19%.
Regarding `O=C1C(Cl)=C(N=Nc2c(Cl)c(O)c3ccccc3c2O)C(=O)c2ccccc21`, the growth was 76.3% with HT29 colon; 85.8% in the test with SNB-75 CNS; 66.3% in the test on SNB-19 CNS; 53.3% with U251 CNS; 53.1% in the test with SK-MEL-5 melanoma; 5.34% (active) in the test with UACC-62 melanoma. Also, the growth is 43% in the test with LOX IMVI melanoma; 67.3% in the test with SK-MEL-28 melanoma; 98.5% in the test with SK-MEL-2 melanoma; 71.8% in the test with SN12C renal; 70.4% with UO-31 renal; 116% in the test with TK-10 renal. The growth in the test on ACHN renal was 77%; with CAKI-1 renal, 88.9%; with A498 renal it was 63.6%; in the test with MOLT-4 leukemia, 62.1%; in the test on SR leukemia, 34.9%.

These data come from PubChem BioAssay (NCI).
